Reference: paper PMC4336329 (PLoS ONE, 2015)
The campaign covered roughly 310,000 compounds. About 14,000 (4.5%) showed an effect of 50% or more. Effects have a minus sign here. The sample holds strong results, similar compounds and a random draw of the others, so the mix is not that of the screen.

molecular target: human ether-à-go-go-related gene (hERG) potassium channel (human, UniProt Q12809); assay: primary screen, population patch clamp on CHO cells stably expressing hERG; higher = less effect of the substance
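Also: peak tail current of the secondary pulse compared with the same well before compound.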

Chain of human ether-à-go-go-related gene (hERG) potassium channel (Q12809 whole entry, looked up): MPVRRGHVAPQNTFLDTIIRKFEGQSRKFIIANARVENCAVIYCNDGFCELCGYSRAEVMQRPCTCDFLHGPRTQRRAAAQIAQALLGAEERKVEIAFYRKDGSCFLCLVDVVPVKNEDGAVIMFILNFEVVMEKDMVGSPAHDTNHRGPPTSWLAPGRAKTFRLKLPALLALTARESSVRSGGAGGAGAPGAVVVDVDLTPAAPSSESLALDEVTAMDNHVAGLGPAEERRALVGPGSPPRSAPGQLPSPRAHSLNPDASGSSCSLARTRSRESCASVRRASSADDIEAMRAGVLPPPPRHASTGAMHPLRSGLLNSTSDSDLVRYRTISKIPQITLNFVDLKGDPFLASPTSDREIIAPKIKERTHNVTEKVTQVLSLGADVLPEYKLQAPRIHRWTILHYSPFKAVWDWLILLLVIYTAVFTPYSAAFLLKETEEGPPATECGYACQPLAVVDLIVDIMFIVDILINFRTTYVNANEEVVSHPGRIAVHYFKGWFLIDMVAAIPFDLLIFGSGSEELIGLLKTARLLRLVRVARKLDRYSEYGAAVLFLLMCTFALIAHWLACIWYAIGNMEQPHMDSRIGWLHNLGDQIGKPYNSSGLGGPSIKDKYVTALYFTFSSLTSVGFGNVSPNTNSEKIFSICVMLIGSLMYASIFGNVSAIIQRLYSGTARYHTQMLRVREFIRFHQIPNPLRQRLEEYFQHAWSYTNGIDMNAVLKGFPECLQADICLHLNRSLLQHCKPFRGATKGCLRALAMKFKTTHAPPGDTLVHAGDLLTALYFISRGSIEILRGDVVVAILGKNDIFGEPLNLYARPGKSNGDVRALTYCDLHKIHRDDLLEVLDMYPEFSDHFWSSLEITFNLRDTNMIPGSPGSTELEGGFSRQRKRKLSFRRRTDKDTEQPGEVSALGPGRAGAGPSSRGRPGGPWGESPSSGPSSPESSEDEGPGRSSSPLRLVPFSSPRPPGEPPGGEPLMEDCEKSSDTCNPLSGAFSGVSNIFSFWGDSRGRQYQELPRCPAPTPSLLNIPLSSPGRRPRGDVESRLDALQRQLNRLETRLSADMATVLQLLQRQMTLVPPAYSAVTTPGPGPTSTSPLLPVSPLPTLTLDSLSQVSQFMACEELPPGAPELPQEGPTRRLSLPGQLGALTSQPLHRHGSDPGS

Structure (SMILES) | hERG current change (%, negative = inhibition) at 10uM
CCN1CCN(C(=O)/C=C/c2ccc(F)cc2)CC1 | -43.2%
O=C1N/C(=C/c2ccc(N3CCOCC3)cc2)C(=O)N1Cc1ccc(F)cc1 | 22.1%
O=C(CN(CC1CCCO1)C(=O)CNS(=O)(=O)c1ccc(F)cc1)NCc1ccccc1 (stereo not shown) | 7.27%
Cc1ccc2c(CN3CCN(S(=O)(=O)/C=C/c4ccccc4)CC3)cc(=O)oc2c1 | -72.4%
OC1(c2cccs2)CN(c2ccc(Cl)cc2)C2=[N+]1CCCC2.[Br-] (stereo not shown) | -59.5%
C/C(CCc1ccc2c(c1)OCO2)=N\NC(=O)c1ccccc1 | 9.96%
CC1CCN(S(=O)(=O)c2ccc(NC(=O)[C@@H]3CCCC[C@@H]3C(=O)O)cc2)CC1 | 9.64%
CC1CCCCN1CCCNc1c(C=O)c(=O)[nH]c2ccccc12 (stereo not shown) | -3.96%
Cc1oc(-c2cccs2)nc1CN1CCN(CCC(C)C)C(CCO)C1 (stereo not shown) | -27.6%
O=C(NNc1ccccn1)C(=O)NNS(=O)(=O)c1ccc(F)cc1 | 12.5%
Cc1ccc(-c2ccc(=O)n(CC(=O)N3CCC4(CC3)OCCO4)n2)cc1 | 5.07%
Cc1cnc(C(=O)NC2CC(C)(C)Cc3c2cnn3-c2cccc(F)c2)cn1 (stereo not shown) | -33.5%
CCN(CC(=O)NCc1cccs1)S(=O)(=O)c1cccc(Br)c1 | 11.9%
CC(CC(=O)Nc1ccc(F)cc1F)S(=O)(=O)c1ccc2c(c1)NC(=O)CO2 (stereo not shown) | -9%
O=C(CN1C(=O)NC2(CCCC2)C1=O)N1CCN(S(=O)(=O)c2ccccc2[N+](=O)[O-])CC1 | 7.61%
O=[N+]([O-])c1ccc(-c2ccc(/C=N/c3c(-c4ccco4)nc4ccccn34)o2)cc1 | 8.33%
CSc1ccc(/C=C/C(=O)NC23CC4CC(CC(C4)C2)C3)cc1 | 14.6%
CC1=C(C(=O)OCCc2ccccc2)C(c2ccsc2)NC(=O)N1C (stereo not shown) | -10.9%
CC(=O)CCC(=O)N1CCCC(N2CCN(c3cccc(Cl)c3)CC2)C1 (stereo not shown) | -2.63%
COc1ccccc1CNC(=O)CN(C)CC(=O)Nc1cccc(F)c1 | 4.16%
COc1ccc(OC)c(-c2nnc(SCC(=O)NC3CCCCC3)o2)c1 | -59.8%
O=C(Nc1cccc(C(=O)O)c1)/C(=C/c1ccc([N+](=O)[O-])cc1)NC(=O)c1ccccc1 | -5.36%
CC(C)Oc1ccc(C(CC(=O)NCCCN(C)C)c2ccc(F)cc2)cc1 (stereo not shown) | -57.1%
CCCCCCNC(=O)CCNS(=O)(=O)c1ccc(C)cc1 | -12.8%
CCN1CCN(C(=O)c2cc3cc(Cl)ccc3[nH]2)CC1 | -59.8%
COc1ccc(N(CC(=O)N2CCN(Cc3ccc4c(c3)OCO4)CC2)S(C)(=O)=O)cc1OC | 9.47%
Cc1cc(=O)n2nc(N3CCC(C(=O)NCCc4ccc(Cl)cc4)CC3)sc2n1 | -54.5%
COC(=O)C1=CN(CC2CCCO2)C=C(C(=O)OC)C1c1ccccc1C(F)(F)F (stereo not shown) | 8.49%

Structure (SMILES) | hERG current change (%, negative = inhibition) at 10uM
CN1CCc2c(sc(NC(=O)c3ccc(C(=O)c4ccccc4)cc3)c2C(N)=O)C1.Cl | 11.5%
O=C(NCc1ccncc1)c1cncc(Br)c1 | 10.1%
O=C(NCc1ccccc1)c1ccc2nc(-c3ccco3)c(-c3ccco3)nc2c1 | -10.7%
CCOC(=O)COc1ccc(S(=O)(=O)N2CCN(c3ccccc3)CC2)cc1 | -39%
CN(C)N1C(=O)CC(N2CCCCC2)C1=O (stereo not shown) | 6.08%
O=C(O)C(Cc1c[nH]c2ccccc12)N1C(=O)C2C3c4ccccc4C(c4ccccc43)[C@@H]2C1=O (stereo partly shown) | 18%
O=C(COC(=O)c1cccc(C(=O)OCC(=O)NCc2ccc(F)cc2)n1)NCc1ccc(F)cc1 | -15.5%
C=CCN(c1ccccc1)S(=O)(=O)c1cccc(C(=O)Nc2ncccc2O)c1 | 8.35%
C=CCN(C(=O)CSc1nc2c(sc3ccccc32)c(=O)n1CCN(CC)CC)c1ccccc1 | -77.4%
COc1ccc(C(=O)c2c3ccccc3[n+]([O-])n2CCC[NH3+])cc1.O=C([O-])C(F)(F)F | -28.9%
Cl.O=[N+]([O-])c1ccc(CN2CCN(c3ccc4ccccc4n3)CC2)cc1 | -12.1%
O=C(CSc1nnc(Cc2ccccc2)o1)N1CCOCC1 | 0.161%
CCC(C)c1ccc(S(=O)(=O)N2CCN(C(C)CC(=O)O)CC2)cc1 (stereo not shown) | 3.41%
Cc1cc(NC(=O)CCC(=O)N(CCc2ccccc2)C(C(=O)NC2CCCC2)c2ccco2)no1 (stereo not shown) | -66.1%
CCO[C@@H]1OC(C(=O)NCc2nc3ccccc3[nH]2)=C[C@H](c2ccccc2)[C@H]1CCCO | -25.4%
COc1ccc(NC(=O)c2ccc(-c3csc(C)n3)cc2)cc1 | 18.5%
O=c1oc2cc(OCc3c(F)c(F)c(F)c(F)c3F)ccc2cc1-c1ccccn1 | 14%
CC1Sc2ccc(C(=O)NCc3cccc(C(F)(F)F)c3)cc2NC1=O (stereo not shown) | -4.86%
Cc1cc(NC(=O)c2cccc(Oc3ccccc3)c2)n[nH]1 | 1.16%
CCn1c(N2CCN(S(=O)(=O)c3ccc(Cl)cc3)CC2)nc2ccccc21 | -48.4%
CC1CC(C)CN(S(=O)(=O)c2cccc(C(=O)N3CCN(c4ccc(F)cc4)CC3)c2)C1 (stereo not shown) | -51.9%
CCCCn1c(=O)[nH]c(=O)c2c1nc(-c1ccc(OC(F)F)c(OC)c1)n2C | 17.1%
CCOC(=O)c1c(C)n(CC(O)CN(CC)CC)c2cc(Br)c(OC)cc12.Cl (stereo not shown) | -26.9%
O=S(=O)(c1ccccc1F)N1CCN(CCc2ccccc2)CC1 | -5.81%
CCCCC(CC)C(=O)Nc1ccccc1C#N (stereo not shown) | -4.83%
CCC(c1nnnn1CCOC)N1CCN(c2nc3ccccc3s2)CC1 (stereo not shown) | -34.7%
COc1ccccc1N1CCN(C2CCN(C(=O)c3cccc(F)c3)CC2)CC1.O=C(O)C(=O)O | -33.1%
